# According to PubChem BioAssay (Tox21):
# Values joined by “and” are separate entries in the source; they are usually repeats but may differ in a detail not shown here. Equal values may be shown once. Values without a mark were called inactive. Active and inactive are the calls of the source. Unless noted, the call rests on the fitted dose curve.
# Biological target: Thyrotropin-releasing hormone receptor (Homo sapiens) (UniProt P34981)
# Test: qHTS assay to identify small molecule antagonists of the thyrotropin-releasing hormone receptor (TRHR) signaling pathway (AID 1346877; active means well fitted inhibition curve with a large enough effect in the repeat runs, not every such curve was filed as active)
# Conditions: TRHR-HEK293, TRH-induced calcium fluorescence, antagonist mode; series mostly up to 51.3 µM; activity, negative = inhibition: at the top concentration
# In short: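 Human TRHR in HEK293 cells; inhibition of the intracellular calcium rise triggered by 1 nM TRH was followed by fluorescence over 3 min. Compounds were run at 15 concentrations, three replicates each.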
# On the % scale 0 is the no-effect control and ±100 the full control effect; potency means the concentration at half of the fitted maximal effect.
# Sequence of Thyrotropin-releasing hormone receptor (Homo sapiens) (P34981 whole entry, looked up): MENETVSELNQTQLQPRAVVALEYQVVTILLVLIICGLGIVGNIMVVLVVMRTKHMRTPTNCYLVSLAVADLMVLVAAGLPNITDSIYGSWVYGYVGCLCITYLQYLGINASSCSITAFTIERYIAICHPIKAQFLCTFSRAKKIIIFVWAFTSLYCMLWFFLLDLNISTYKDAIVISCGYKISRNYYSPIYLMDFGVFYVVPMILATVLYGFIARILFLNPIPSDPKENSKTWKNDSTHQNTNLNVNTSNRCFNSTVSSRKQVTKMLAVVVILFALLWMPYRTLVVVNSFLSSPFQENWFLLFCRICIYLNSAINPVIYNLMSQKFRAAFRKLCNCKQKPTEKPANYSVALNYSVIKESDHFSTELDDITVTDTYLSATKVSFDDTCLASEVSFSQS
Compound,"activity, negative = inhibition",Potency
CCCCC(CC)COC(=O)OOC(C)(C)C (stereo not given),1.98%,–
O=C1C2(Cl)C3(Cl)C4(Cl)C(Cl)(Cl)C5(Cl)C3(Cl)C1(Cl)C5(Cl)C24Cl (stereo not given),–,28.9 µM (active)
O=c1[nH]c2cc(Cl)ccc2n1C1CCNCC1,-0.853% [at 23.6 µM],–
CCOP(=O)(OCC)Oc1nc(Cl)c(Cl)cc1Cl,-8.83%,–
CN(C)CCc1c[nH]c2ccccc12,3.22%,–
O.O.O.O=C([O-])[C@H]([O-])[C@@H]([O-])C(=O)[O-].O=C([O-])[C@H]([O-])[C@@H]([O-])C(=O)[O-].[K+].[K+].[Sb+3].[Sb+3],-20.3%,–
O=c1[nH]c(Cl)c(Cl)cc1Cl,0.145%,–
Clc1ccc(C2(Cn3cncn3)OCCO2)c(Cl)c1,-0.0901%,–
CCC(OC(C)=O)C(CC(C)NC)(c1ccccc1)c1ccccc1 (stereo not given),-1.61%,–
CCC[CH2][Sn]([CH2]CCC)([CH2]CCC)[O][Sn]([CH2]CCC)([CH2]CCC)[CH2]CCC,–,1.05 µM (active)
CCOP(=S)(OCC)Oc1cc(C)nc(N(CC)CC)n1,-3.46%,–
Nc1c(Cl)c(Cl)c(Cl)c(Cl)c1Cl,1.56%,–
Nc1ccccc1-c1ccccc1,-6.19%,–
CCOP(=S)(NC(C)C)Oc1ccccc1C(=O)OC(C)C (stereo not given),-9.89%,–
Cc1c([N+](=O)[O-])c(C)c([N+](=O)[O-])c(C(C)(C)C)c1[N+](=O)[O-],-7.37%,–
ClC1=C(Cl)[C@]2(Cl)[C@@H]3[C@H]4C[C@H]([C@@H]5O[C@H]45)[C@@H]3[C@@]1(Cl)C2(Cl)Cl,0.452%,–
CC(C)Br,-0.746%,–
C=C(C)C(=O)[O][Sn]([CH2]CCC)([CH2]CCC)[CH2]CCC,–,2.69 µM (active)
CCC[CH2][Sn]([CH2]CCC)([CH2]CCC)[CH2]CCC,-11.8%,–
C#CCC1=C(C)C(OC(=O)C2C(C=C(C)C)C2(C)C)CC1=O (stereo not given),-8.1%,–
CN1CCc2cc3c(cc2C1O)OCO3 (stereo not given),1.96%,–
CCCCC(CC)COC(=O)c1ccccc1C(=O)OCC(CC)CCCC (stereo not given),0.207%,–
N#Cc1ccc(N(CC(N)=O)CC(F)(F)F)cc1C(F)(F)F,-2.59%,–
CCN(CC)Cc1nccn1-c1ccc([N+](=O)[O-])cc1C(=O)c1ccccc1Cl,5.35% [at 23.6 µM],–
CC(C)c1c(CN(C)C(C)Cc2ccccc2)n(C)n(-c2ccccc2)c1=O (stereo not given),-8.58% [at 23.6 µM],–
C[C@]12Cc3cn[nH]c3C[C@@H]1CC[C@@H]1[C@@H]2CC[C@@]2(C)[C@H]1CC[C@]2(C)O,-11.5% [at 23.6 µM],–
BrCC(Br)(Br)Br,–,15.7 µM (active)
COP(=S)(OC)Oc1ccc([N+](=O)[O-])c(C)c1,-3.45%,–
CSSC,-2.67%,–
CC1(C)[C@H](/C=C2\CCSC2=O)[C@@H]1C(=O)OCc1coc(Cc2ccccc2)c1,4.37%,–

# Biological target: Thyrotropin-releasing hormone receptor (Homo sapiens) (UniProt P34981)
# Test: qHTS assay to identify small molecule agonists of the thyrotropin-releasing hormone receptor (TRHR) signaling pathway (AID 1346891)
# Conditions: TRHR-HEK293 calcium fluorescence, agonist mode; series mostly up to 57.6 µM; activation: at the top concentration
# In short: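 Readout was intracellular calcium fluorescence in TRHR-Hek293 cells. Cells were incubated 18 h, dye-loaded 2 h at 37 °C, and treated with compound in agonist mode.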
Compound,activation,Potency
CCCCC(CC)COC(=O)OOC(C)(C)C (stereo not given),0.0978%,–
O=C1C2(Cl)C3(Cl)C4(Cl)C(Cl)(Cl)C5(Cl)C3(Cl)C1(Cl)C5(Cl)C24Cl (stereo not given),–,30.4 µM (active) and 37.3 µM (active)
O=c1[nH]c2cc(Cl)ccc2n1C1CCNCC1,-0.0443% [at 26.5 µM],–
CCOP(=O)(OCC)Oc1nc(Cl)c(Cl)cc1Cl,-0.132%,–
CN(C)CCc1c[nH]c2ccccc12,13.1%,–
O.O.O.O=C([O-])[C@H]([O-])[C@@H]([O-])C(=O)[O-].O=C([O-])[C@H]([O-])[C@@H]([O-])C(=O)[O-].[K+].[K+].[Sb+3].[Sb+3],-0.241%,–
O=c1[nH]c(Cl)c(Cl)cc1Cl,1.16%,–
Clc1ccc(C2(Cn3cncn3)OCCO2)c(Cl)c1,0.793%,–
CCC(OC(C)=O)C(CC(C)NC)(c1ccccc1)c1ccccc1 (stereo not given),7.07%,–
CCC[CH2][Sn]([CH2]CCC)([CH2]CCC)[O][Sn]([CH2]CCC)([CH2]CCC)[CH2]CCC,–,1.35 µM (active)
CCOP(=S)(OCC)Oc1cc(C)nc(N(CC)CC)n1,0.125%,–
Nc1c(Cl)c(Cl)c(Cl)c(Cl)c1Cl,0.508%,–
Nc1ccccc1-c1ccccc1,0.575%,–
CCOP(=S)(NC(C)C)Oc1ccccc1C(=O)OC(C)C (stereo not given),-0.499%,–
Cc1c([N+](=O)[O-])c(C)c([N+](=O)[O-])c(C(C)(C)C)c1[N+](=O)[O-],0.288%,–
ClC1=C(Cl)[C@]2(Cl)[C@@H]3[C@H]4C[C@H]([C@@H]5O[C@H]45)[C@@H]3[C@@]1(Cl)C2(Cl)Cl,0.477%,–
CC(C)Br,-0.212%,–
C=C(C)C(=O)[O][Sn]([CH2]CCC)([CH2]CCC)[CH2]CCC,–,11 µM (active)
CCC[CH2][Sn]([CH2]CCC)([CH2]CCC)[CH2]CCC,9.21%,–
C#CCC1=C(C)C(OC(=O)C2C(C=C(C)C)C2(C)C)CC1=O (stereo not given),0.329%,–
CN1CCc2cc3c(cc2C1O)OCO3 (stereo not given),-0.0476%,–
CCCCC(CC)COC(=O)c1ccccc1C(=O)OCC(CC)CCCC (stereo not given),0.558%,–
N#Cc1ccc(N(CC(N)=O)CC(F)(F)F)cc1C(F)(F)F,0.0766%,–
CCN(CC)Cc1nccn1-c1ccc([N+](=O)[O-])cc1C(=O)c1ccccc1Cl,-0.33% [at 26.5 µM],–
CC(C)c1c(CN(C)C(C)Cc2ccccc2)n(C)n(-c2ccccc2)c1=O (stereo not given),-0.589% [at 26.5 µM],–
C[C@]12Cc3cn[nH]c3C[C@@H]1CC[C@@H]1[C@@H]2CC[C@@]2(C)[C@H]1CC[C@]2(C)O,-0.533% [at 26.5 µM],–
BrCC(Br)(Br)Br,2.54%,–
COP(=S)(OC)Oc1ccc([N+](=O)[O-])c(C)c1,-0.876%,–
CSSC,0.147%,–
CC1(C)[C@H](/C=C2\CCSC2=O)[C@@H]1C(=O)OCc1coc(Cc2ccccc2)c1,0.0203%,–
